Records with an inconclusive call do not appear. Calls of active or inactive are those of the source. Unless noted, the call rests on the fitted dose curve.
Key:
[1] = Nuclear factor erythroid 2-related factor 2/antioxidant responsive element (Nrf2/ARE) small molecule agonists: luciferase reporter gene qHTS assay in human keratinocytes (AID 1919969); further: nearly all actives have a fitted effect of over 35% in size
[2] = biological target: Gonadotropin-releasing hormone receptor (Homo sapiens) (UniProt P30968); experiment: Human gonadotropin-releasing hormone receptor (GnRHR) small molecule agonists, calcium flux assay in GnRHR-HEK293 cells (AID 1920063); further: nearly all actives have a fitted effect of over 35% in size
Chain of Gonadotropin-releasing hormone receptor (Homo sapiens) (P30968 whole entry, looked up): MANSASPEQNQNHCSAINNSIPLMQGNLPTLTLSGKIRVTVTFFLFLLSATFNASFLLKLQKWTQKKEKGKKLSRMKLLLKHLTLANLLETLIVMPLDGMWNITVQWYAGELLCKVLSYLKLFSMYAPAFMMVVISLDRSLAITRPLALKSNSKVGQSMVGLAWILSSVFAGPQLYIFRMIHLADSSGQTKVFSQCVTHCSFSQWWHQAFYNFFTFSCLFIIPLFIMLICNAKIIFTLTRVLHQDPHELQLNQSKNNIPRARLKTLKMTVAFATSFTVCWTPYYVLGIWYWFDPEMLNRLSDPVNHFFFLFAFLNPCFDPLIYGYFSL
In short: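 HEK293 cells stably expressing human GnRHR were plated 18 h at 37 °C, loaded with calcium dye 1 h at 37 °C, then given compound in agonist mode; fluorescence (Ex/Em 480/540) read kinetically for 3 min at 1 s intervals.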

[3] = biological target: KiSS-1 receptor (Homo sapiens) (UniProt Q969F8); experiment: Human kisspeptin (KISS1R) small molecule agonists, calcium flux assay in KISS1R-HEK293 cells (AID 1920064; active means well fitted activation curve with a large enough effect in the repeat runs)
Chain of KiSS-1 receptor (Homo sapiens) (Q969F8 whole entry, looked up): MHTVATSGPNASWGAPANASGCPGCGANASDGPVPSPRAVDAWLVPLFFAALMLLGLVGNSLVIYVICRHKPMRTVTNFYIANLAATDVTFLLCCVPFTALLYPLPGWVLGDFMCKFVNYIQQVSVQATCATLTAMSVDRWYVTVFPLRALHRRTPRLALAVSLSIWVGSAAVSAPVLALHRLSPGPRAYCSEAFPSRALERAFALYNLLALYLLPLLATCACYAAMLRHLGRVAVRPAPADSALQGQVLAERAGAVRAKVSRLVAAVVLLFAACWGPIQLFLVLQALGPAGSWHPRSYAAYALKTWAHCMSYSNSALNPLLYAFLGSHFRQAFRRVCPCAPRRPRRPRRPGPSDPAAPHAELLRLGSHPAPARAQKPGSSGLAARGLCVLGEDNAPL
In short: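 HEK293 cells stably expressing human KISS1R were plated 18 h at 37 °C, loaded with calcium dye for 1 h at 37 °C, then given compound by pin tool. Fluorescence (Ex/Em 480/540) was read kinetically for 3 min.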

[4] = G protein-coupled receptor (GPCR) small molecule agonists, calcium flux assay: HEK293 wild type cell line counter screen (AID 1920065)
In short: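 Cells were plated and cultured 18 h at 37 C/5% CO2, then loaded with calcium dye for 1 h at 37 C. Compounds in DMSO were pin-transferred in agonist mode, and fluorescence (Ex/Em 480/540) was read kinetically for 3 min at 1 s intervals.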

[5] = p53 small molecule agonists, cell-based qHTS assay with human liver microsomes (AID 1963577)
In short: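 p53RE-bla cells, 4,000/well, compound added after 5 h, with human liver microsomes 0.5 mg/mL and NADPH 0.5 mg/mL final; 16 h at 37 C, then LiveBLAzer 2 h RT, fluorescence.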

[6] = p53 small molecule agonists, cell-based qHTS assay with rat liver microsomes (AID 1963578)
In short: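 p53RE-bla cells, 4,000/well, pre-incubated 5 h, then given compounds plus rat liver microsomes (0.5 mg/mL final) and NADPH (0.5 mg/mL final). Incubation 16 h at 37 C; beta-lactamase reporter read by LiveBLAzer fluorescence after 2 h at room temperature.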

[7] = p53 small molecule agonists, cell-based qHTS assay with human liver microsomes: qHTS cell viability counter screen (AID 1963579); further: nearly all actives have a fitted effect of over 45% in size
In short: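 p53RE-bla cells, 4,000/well, dosed 5 hours after plating, with human liver microsomes (0.5 mg/mL final) plus NADPH (0.5 mg/mL final), 16 hours at 37 C. Viability read as CellTiter-Glo luminescence after 30 min at room temperature.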

[8] = p53 small molecule agonists, cell-based qHTS assay with rat liver microsomes: qHTS cell viability counter screen (AID 1963580); further: nearly all actives have a fitted effect of over 45% in size
In short: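 Viability is assessed in parallel with the p53 reporter read: HCT-116 p53RE-bla cells receive compounds plus rat microsomes and NADPH (0.5 mg/mL final apiece), incubate 16 h at 37 C, and then CellTiter-Glo luminescence is recorded.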

[9] = p53 small molecule agonists, cell-based qHTS assay: qHTS cell viability counter screen (AID 1963581); further: nearly all actives have a fitted effect of over 45% in size
In short: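 p53RE-bla HCT-116 cells were exposed to compounds for 16 h at 37 C; after the beta-lactamase FRET read in the same wells, CellTiter-Glo was added and luminescence (intracellular ATP) read after 30 min at room temperature.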

[10] = p53 small molecule agonists, cell-based qHTS assay (AID 1963582; active means well fitted activation curve with a large enough effect in the signal ratio in the repeat runs, not every such curve was filed as active; the % refers to the signal ratio)
In short: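 p53RE-bla beta-lactamase reporter cells rested 5 h at 37 C/5% CO2, then received compounds in DMSO by pin transfer and were incubated 16 h at 37 C. LiveBLAzer B/G FRET substrate was loaded for 2 h at room temperature before fluorescence reading.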

[11] = biological target: 5-hydroxytryptamine receptor 2A (Homo sapiens) (UniProt P28223); experiment: 5-hydroxytryptamine receptor 2A (HTR2A) small molecule antagonists, cell-based qHTS assay (AID 1963586); further: nearly all actives have a fitted effect of over 45% in size
Chain of 5-hydroxytryptamine receptor 2A (Homo sapiens) (P28223 whole entry, looked up): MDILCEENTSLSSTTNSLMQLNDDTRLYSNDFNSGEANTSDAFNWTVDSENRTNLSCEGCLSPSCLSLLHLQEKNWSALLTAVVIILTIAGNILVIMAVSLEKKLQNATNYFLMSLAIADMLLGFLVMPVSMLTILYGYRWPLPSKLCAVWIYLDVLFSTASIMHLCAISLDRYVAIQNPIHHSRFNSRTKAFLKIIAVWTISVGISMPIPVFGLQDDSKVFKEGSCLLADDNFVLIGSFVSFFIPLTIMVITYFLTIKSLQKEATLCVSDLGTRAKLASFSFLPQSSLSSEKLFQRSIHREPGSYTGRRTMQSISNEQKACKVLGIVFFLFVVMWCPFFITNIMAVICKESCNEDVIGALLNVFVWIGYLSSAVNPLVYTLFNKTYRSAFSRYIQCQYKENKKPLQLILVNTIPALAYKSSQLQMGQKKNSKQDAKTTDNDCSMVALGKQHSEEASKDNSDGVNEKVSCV
In short: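 Antagonist-mode intracellular calcium assay: DOI (4 nM) added after 5 min compound pre-incubation at room temperature to dye-loaded HTR2A-CHO cells. Fluorescence followed for 3 min, sampled every second.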

[12] = biological target: 5-hydroxytryptamine receptor 2A (Homo sapiens) (UniProt P28223); experiment: 5-hydroxytryptamine receptor 2A (HTR2A) small molecule agonists, cell-based qHTS assay (AID 1963587); further: nearly all actives have a fitted effect of over 30% in size
In short: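 CHO cells stably expressing human HTR2A, plated 18 h, loaded with calcium dye 1 h at 37 C. Agonist mode: compounds added and intracellular calcium fluorescence recorded kinetically for 2 min at 1 sec intervals.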

[13] = biological target: Muscarinic acetylcholine receptor M1 (Homo sapiens) (UniProt P11229); experiment: Cholinergic receptor muscarinic 1 (CHRM1) small molecule antagonists, cell-based qHTS assay (AID 1963588); further: nearly all actives have a fitted effect of over 40% in size
Chain of Muscarinic acetylcholine receptor M1 (Homo sapiens) (P11229 whole entry, looked up): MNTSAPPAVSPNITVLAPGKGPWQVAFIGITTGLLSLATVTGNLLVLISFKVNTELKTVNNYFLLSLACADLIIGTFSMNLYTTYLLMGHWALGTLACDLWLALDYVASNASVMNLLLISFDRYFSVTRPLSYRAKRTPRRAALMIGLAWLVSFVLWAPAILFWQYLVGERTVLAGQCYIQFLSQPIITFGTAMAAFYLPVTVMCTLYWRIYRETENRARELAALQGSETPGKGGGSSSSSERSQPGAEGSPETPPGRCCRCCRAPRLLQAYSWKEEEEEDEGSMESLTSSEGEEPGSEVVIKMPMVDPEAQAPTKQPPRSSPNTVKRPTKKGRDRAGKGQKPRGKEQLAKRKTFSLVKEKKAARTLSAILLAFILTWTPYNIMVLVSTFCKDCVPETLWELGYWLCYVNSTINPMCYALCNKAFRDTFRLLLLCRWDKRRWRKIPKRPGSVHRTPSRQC
In short: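 CHRM1-CHO calcium-flux assay, antagonist mode. Cells were seeded 18 h, dye-loaded 1 h at 37 C and given compound for 5 min at RT, then acetylcholine was added at 50nM. FDSS fluorescence was read 3 min; 15 concentrations, three runs.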

[14] = biological target: Muscarinic acetylcholine receptor M1 (Homo sapiens) (UniProt P11229); experiment: Cholinergic receptor muscarinic 1 (CHRM1) small molecule agonists, cell-based qHTS assay (AID 1963589); further: nearly all actives have a fitted effect of over 35% in size
In short: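 CHO cells stably expressing human CHRM1, seeded 18 h at 37 C/5% CO2, dye-loaded 1 h at 37 C, then given compound in agonist mode; intracellular calcium fluorescence read kinetically at 1 s intervals. Fifteen concentrations, three independent runs.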

[15] = cAMP Responsive Elements (CRE) small molecule agonists, cell-based qHTS assay (AID 1963590)
In short: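 CRE-bla HEK 293T cells in DMEM with 10% dialyzed FBS, NEAA, pyruvate and 25 mM HEPES were plated 18 h at 37 C/5% CO2, then exposed to compounds in DMSO for 3 h before LiveBLAzer B/G FRET substrate addition.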

[16] = cAMP Responsive Elements (CRE) small molecule antagonists, cell-based qHTS assay (AID 1963591; active means well fitted inhibition curve with a large enough effect in the signal ratio in the repeat runs, not every such curve was filed as active; the % refers to the signal ratio)
In short: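 CRE-bla HEK293T cells were plated 18 h at 37 °C/5% CO2, pinned with compound in DMSO, then stimulated with NKH477 at 0.25 uM final for 3 h. LiveBLAzer B/G FRET substrate was added and plates incubated 2 h at room temperature.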

[17] = biological target: Beta-2 adrenergic receptor (Homo sapiens) (UniProt P07550); experiment: Adrenergic beta2 receptor (ADRB2) small molecule antagonists, cell-based qHTS assay (AID 1963592); further: series mostly up to about 92 µM; nearly all actives have a fitted effect of over 50% in size
Chain of Beta-2 adrenergic receptor (Homo sapiens) (P07550 whole entry, looked up): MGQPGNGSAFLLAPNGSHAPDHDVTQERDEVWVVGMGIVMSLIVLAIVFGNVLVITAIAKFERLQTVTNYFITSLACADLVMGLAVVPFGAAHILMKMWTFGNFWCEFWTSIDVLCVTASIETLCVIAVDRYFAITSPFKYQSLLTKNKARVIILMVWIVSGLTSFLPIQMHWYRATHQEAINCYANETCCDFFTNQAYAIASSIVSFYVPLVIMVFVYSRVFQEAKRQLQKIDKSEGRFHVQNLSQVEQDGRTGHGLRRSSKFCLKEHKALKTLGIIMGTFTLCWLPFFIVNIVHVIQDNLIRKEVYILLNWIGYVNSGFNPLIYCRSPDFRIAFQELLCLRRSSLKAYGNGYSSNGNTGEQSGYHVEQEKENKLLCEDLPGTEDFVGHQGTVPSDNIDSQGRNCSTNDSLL
In short: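 Cells (CHO, stable ADRB2 overexpression) incubated 18-20hr at 37C; compounds added from DMSO; agonist mix (1nM isoproterenol, 100uM IBMX, 25uM Ro-20-1724) added; 0.5hr RT; d2-cAMP and anti-cAMP-cryptate added; 1hr RT; 665/615 nm read.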

[18] = biological target: Beta-2 adrenergic receptor (Homo sapiens) (UniProt P07550); experiment: Adrenergic beta2 receptor (ADRB2) small molecule agonists, cell-based qHTS assay (AID 1963593);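 further: CHO cells stably overexpressing human ADRB2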
In short: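 CHO cells stably over-expressing ADRB2 were plated overnight at 37C, then dosed with compounds plus a stimulation mix containing 100uM IBMX and 25uM Ro-20-1724 for 0.5hr at room temperature. cAMP was measured by HTRF competition, 1hr.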

[19] = biological target: D(2) dopamine receptor (Homo sapiens) (UniProt P14416); experiment: Dopamine D2 receptor (DRD2) small molecule agonists, cell-based qHTS assay (AID 1963594); further: nearly all actives have a fitted effect of over 35% in size
Chain of D(2) dopamine receptor (Homo sapiens) (P14416 whole entry, looked up): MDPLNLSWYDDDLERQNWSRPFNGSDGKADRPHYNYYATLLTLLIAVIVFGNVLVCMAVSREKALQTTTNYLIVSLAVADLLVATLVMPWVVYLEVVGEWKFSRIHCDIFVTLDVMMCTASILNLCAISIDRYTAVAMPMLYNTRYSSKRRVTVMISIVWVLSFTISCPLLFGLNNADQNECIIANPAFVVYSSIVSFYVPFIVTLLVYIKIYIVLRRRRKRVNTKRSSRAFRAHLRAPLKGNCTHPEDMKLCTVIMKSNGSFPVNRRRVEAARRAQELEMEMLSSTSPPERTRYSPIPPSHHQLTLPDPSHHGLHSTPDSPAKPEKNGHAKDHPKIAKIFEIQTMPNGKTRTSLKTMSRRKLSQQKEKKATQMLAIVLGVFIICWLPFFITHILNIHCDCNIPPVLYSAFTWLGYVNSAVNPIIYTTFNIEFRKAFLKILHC
In short: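 HEK293 cells stably expressing human DRD2, pre-treated with PDE inhibitor Ro20-1724 (0.1 mM final) and compound 10 min at room temperature, then stimulated with NKH477 (200nM […]) for 30 min. cAMP read by HTRF (665/620 nm).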

[20] = biological target: D(2) dopamine receptor (Homo sapiens) (UniProt P14416); experiment: Dopamine D2 receptor (DRD2) small molecule antagonists, cell-based qHTS assay (AID 1963595; active means well fitted inhibition curve with a large enough effect in the signal ratio in the repeat runs, with a control signal flat; the % refers to the signal ratio)
In short: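 Human DRD2 antagonist qHTS measuring cAMP by HTRF. The cells are exposed to compound for 10 min, then to NKH477 (200 nM) and quinpirole (12 nM) for 30 min at RT, with Ro20-1724 (0.1 mM) present throughout.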

Measured: Potency

C=C(C)C(=O)OCCNC(C)(C)C
inactive: [1] | [2] | [3] | [4] | [5] | [6] | [7] | [8] | [9] | [10] | [11] | [12] | [13] | [14] | [15] | [16] | [17] | [18] | [19] | [20]

CCCCOC(=O)CCS
inactive: [1] | [2] | [3] | [4] | [5] | [6] | [7] | [8] | [9] | [10] | [11] | [12] | [13] | [14] | [15] | [16] | [17] | [18] | [19] | [20]

COc1ccc(C#N)cc1
inactive: [1] | [2] | [3] | [4] | [5] | [6] | [7] | [8] | [9] | [10] | [11] | [12] | [13] | [14] | [15] | [16] | [18] | [19] | [20]

Nc1cc(S(=O)(=O)O)cc2cc(S(=O)(=O)O)cc(O)c12
inactive: [1] | [2] | [3] | [4] | [5] | [6] | [7] | [8] | [9] | [11] | [12] | [13] | [14] | [15] | [16] | [17]

CCCCCCCCCCCCC(=O)O
inactive: [1] | [2] | [3] | [4] | [5] | [6] | [7] | [8] | [9] | [11] | [12] | [14] | [15] | [16] | [17] | [18] | [20]

CCC(COC(=O)CCS)(COC(=O)CCS)COC(=O)CCS
inactive: [1] | [2] | [3] | [4] | [5] | [6] | [7] | [8] | [10] | [11] | [12] | [13] | [15] | [16] | [17] | [19] | [20]

CC(C)(O)C(=O)c1ccc(OCCO)cc1
inactive: [1] | [2] | [3] | [4] | [5] | [6] | [7] | [8] | [10] | [11] | [12] | [13] | [14] | [15] | [16] | [17] | [19] | [20]
